Data taken from PubChem BioAssay (NCI).
This is part of a sample that, as a whole, favours compounds with a hit. Of some 83,000 tested, about 20% had one in any assay.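 For each line, cells grew in 96-well plates with the test compound present at a single concentration for 48 hours.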 Calls of active or inactive are those of the source. Rule for the calls: active = growth percent below 10; inactive = the rest.

Assays:
Test in all cases: NCI-60 one-dose screen, 48 h (100 = growth as untreated, 0 = no growth, -100 = all killed)
Conditions in all cases: 10 µM unless noted
NCI-H23 lung = system: NCI-H23 lung
NCI-H226 lung = system: NCI-H226 lung
NCI-H322M lung = system: NCI-H322M lung
HOP-62 NSCLC = system: HOP-62 NSCLC
NCI-H460 lung = system: NCI-H460 lung
HOP-92 NSCLC = system: HOP-92 NSCLC
NCI-H522 lung = system: NCI-H522 lung
A549/ATCC NSCLC = system: A549/ATCC NSCLC
786-0 renal = system: 786-0 renal
COLO 205 colon = system: COLO 205 colon

Measured: growth

C#CCOc1cccc(-c2ncc3cc(NC(=O)CCl)ccc3n2)c1
active: NCI-H23 lung -13.8% | NCI-H226 lung 2.41% | HOP-62 NSCLC -5.99% | NCI-H522 lung -72.2% | 786-0 renal -81.4% | COLO 205 colon -77.7%
inactive: NCI-H322M lung 69.4% | NCI-H460 lung 27.8% | HOP-92 NSCLC 14.2% | A549/ATCC NSCLC 73.4%

COCC[C@H]1CCC/C=C/[C@@H]2C[C@H](O)C[C@H]2[C@H](O)/C=C/C(=O)O1
active: NCI-H23 lung 6.07% | NCI-H226 lung -40.4% | HOP-92 NSCLC -8.55% | NCI-H522 lung -28.6% | 786-0 renal -45.9%
inactive: NCI-H322M lung 29.7% | HOP-62 NSCLC 31.5% | NCI-H460 lung 15.1% | A549/ATCC NSCLC 13.6%

COc1ccc(OC)c(Nc2nnc(-c3ccc(Cl)cc3)o2)c1
inactive: NCI-H23 lung 75% | NCI-H226 lung 93.8% | NCI-H322M lung 56.9% | HOP-62 NSCLC 46.7% | NCI-H460 lung 18.8% | HOP-92 NSCLC 100% | NCI-H522 lung 89.9% | A549/ATCC NSCLC 44.7% | 786-0 renal 26.4%

c1ccc(CCc2ccccc2-c2cc(-c3ccccc3)on2)cc1
inactive: NCI-H23 lung 75.1% | NCI-H226 lung 96.5% | NCI-H322M lung 87% | HOP-62 NSCLC 96.5% | NCI-H460 lung 82.4% | HOP-92 NSCLC 103% | NCI-H522 lung 80.1% | A549/ATCC NSCLC 97.7% | 786-0 renal 94.5%

CCN=C1C=CC(=C(c2ccc(N(C)C)cc2)c2ccc(N(C)C)cc2)c2ccccc21
active: NCI-H23 lung -5.87% | NCI-H226 lung -7.49% | NCI-H322M lung -30.1% | HOP-62 NSCLC -55.5% | NCI-H460 lung -36.8% | HOP-92 NSCLC -21.5% | NCI-H522 lung -36.8% | A549/ATCC NSCLC 1.14% | 786-0 renal -11%

COc1cc(C2C3=C(COC3=O)N(CCO)c3cc4c(cc32)OCCO4)cc(OC)c1OC (centres undefined)
inactive: NCI-H23 lung 14.5% | NCI-H226 lung 13.5% | NCI-H322M lung 36.9% | HOP-62 NSCLC 15.4% | HOP-92 NSCLC 26.8% | A549/ATCC NSCLC 11.9%
active: NCI-H460 lung 1.13% | NCI-H522 lung -10% | 786-0 renal 1.83%

O=C(CCCCl)NNc1nccc(Nc2ccc(S(=O)(=O)Nc3ccncc3)cc2)n1
inactive: NCI-H23 lung 99.3% | NCI-H226 lung 104% | NCI-H322M lung 102% | HOP-62 NSCLC 94.6% | NCI-H460 lung 109% | HOP-92 NSCLC 98.5% | NCI-H522 lung 99.7% | A549/ATCC NSCLC 96.6% | 786-0 renal 95.2%

CCN(CC)CCCNCc1cc(-c2ccccc2)nc2cc(Cl)ccc12
active: HOP-92 NSCLC -20.9% | 786-0 renal -27.6%
inactive: NCI-H23 lung 68.6% | NCI-H226 lung 140% | NCI-H322M lung 75.5% | HOP-62 NSCLC 78.1% | NCI-H460 lung 43.3% | NCI-H522 lung 44.2% | A549/ATCC NSCLC 57.4%

C[C@@H]1CC[C@@]2(OC1)O[C@H]1C[C@H]3[C@@H]4CC=C5C[C@@H](O[C@@H]6O[C@H](CO)[C@@H](O[C@@H]7O[C@@H](CO)[C@H](O)[C@H]7O)[C@H](O)[C@H]6O[C@@H]6O[C@@H](C)[C@H](O)[C@@H](O)[C@H]6O)CC[C@]5(C)[C@H]4CC[C@]3(C)[C@H]1[C@@H]2C
active: NCI-H23 lung -95.5% | NCI-H226 lung -51.8% | NCI-H322M lung -87.7% | HOP-62 NSCLC 6.56% | NCI-H460 lung -93.7% | HOP-92 NSCLC -67.2% | NCI-H522 lung -41.4% | A549/ATCC NSCLC -96.8% | 786-0 renal -89.6%

COc1ccc(/C=C/C(=O)c2cc3c(N)c(C(=O)Nc4ccccc4C)sc3nc2C)cc1
inactive: NCI-H23 lung 36.1% | NCI-H226 lung 53.3% | NCI-H322M lung 35.7% | HOP-62 NSCLC 32.6% | HOP-92 NSCLC 79.2% | A549/ATCC NSCLC 20.1% | 786-0 renal 21.3%
active: NCI-H460 lung 1.23% | NCI-H522 lung -28.4%

OC(c1ccccc1)(c1ccccc1)c1ccccc1-c1ccccc1
inactive: NCI-H23 lung 83.9% | NCI-H226 lung 91.9% | NCI-H322M lung 101% | HOP-62 NSCLC 90.4% | NCI-H460 lung 93.1% | HOP-92 NSCLC 67.1% | NCI-H522 lung 75.9% | A549/ATCC NSCLC 81.8% | 786-0 renal 95.9% | COLO 205 colon 81%

O=C(CBr)CN1C(=O)c2ccccc2C1=O
active: HOP-92 NSCLC -10.6%
inactive: NCI-H23 lung 95.1% | NCI-H226 lung 98.7% | NCI-H322M lung 101% | HOP-62 NSCLC 97.9% | NCI-H460 lung 108% | NCI-H522 lung 101% | A549/ATCC NSCLC 103% | 786-0 renal 101%

Cc1cccc(N2CCN(C(=S)c3ccc4c(c3)OCO4)CC2)c1
inactive: NCI-H23 lung 31.3% | NCI-H226 lung 57.2% | NCI-H322M lung 33.2% | HOP-62 NSCLC 28.9% | HOP-92 NSCLC 74.4% | A549/ATCC NSCLC 31.7% | 786-0 renal 30.2%
active: NCI-H460 lung 8.2% | NCI-H522 lung -25.2%

CN1CCN(CCCOC(=O)c2c3c(n4ccccc24)C(=O)c2ncccc2C3=O)CC1
inactive: NCI-H226 lung 15.7% | NCI-H322M lung 28.5% | HOP-92 NSCLC 14.8%
active: NCI-H23 lung -30.6% | HOP-62 NSCLC -34.9% | NCI-H460 lung -15.1% | NCI-H522 lung -87.1% | A549/ATCC NSCLC -47.9% | 786-0 renal 1.4%

COc1ccc(C2=CN3CC=CCC3CC2=O)cc1 (centres undefined)
inactive: NCI-H23 lung 106% | NCI-H226 lung 99.9% | NCI-H322M lung 113% | HOP-62 NSCLC 87.8% | NCI-H460 lung 108% | HOP-92 NSCLC 92.1% | NCI-H522 lung 66.9% | A549/ATCC NSCLC 75% | 786-0 renal 101%

C=CC(=O)N1CCN(c2ccc3cccc(NC(=O)c4cnc(C)cn4)c3n2)CC1
inactive: NCI-H23 lung 66.7% | NCI-H226 lung 42.9% | NCI-H322M lung 21.2% | HOP-62 NSCLC 41.1% | NCI-H460 lung 34.7% | HOP-92 NSCLC 42.7% | NCI-H522 lung 10.4% | A549/ATCC NSCLC 27.3% | 786-0 renal 24.8%

Cc1ccc(C(=O)c2ccc(CC(=O)N/N=C/c3ccc(O)cc3O)n2C)cc1
inactive: NCI-H23 lung 42.4% | NCI-H226 lung 65.7% | NCI-H322M lung 38% | HOP-62 NSCLC 40.6% | NCI-H460 lung 21.1% | HOP-92 NSCLC 83.1% | NCI-H522 lung 55.5% | A549/ATCC NSCLC 46.6% | 786-0 renal 43.4% | COLO 205 colon 41.8%

CCOC(=O)c1c(NC(=O)c2ccc(OC)cc2)sc2c(CN(C)C)c(O)ccc12
inactive: NCI-H23 lung 90.6% | NCI-H226 lung 101% | NCI-H322M lung 89.6% | HOP-62 NSCLC 85% | NCI-H460 lung 60% | HOP-92 NSCLC 25.3% | NCI-H522 lung 75.1% | A549/ATCC NSCLC 74% | 786-0 renal 63.4%

O=C(Cn1nnc2ccccc21)Nc1ccc(-c2nc3ccccc3s2)cc1
inactive: NCI-H23 lung 80.7% | NCI-H226 lung 67.5% | NCI-H322M lung 103% | HOP-62 NSCLC 101% | NCI-H460 lung 83% | HOP-92 NSCLC 73.1% | NCI-H522 lung 79.3% | A549/ATCC NSCLC 93.6% | 786-0 renal 95%

CCn1cc(C(=O)N/N=C/c2ccc(Br)cc2)c(=O)c2cc(F)c(N3CCNC(C)C3)c(F)c21 (centres undefined)
active: NCI-H460 lung -50.8%
inactive: NCI-H23 lung 91% | NCI-H226 lung 97.3% | NCI-H322M lung 85.8% | HOP-62 NSCLC 88.8% | HOP-92 NSCLC 61.2% | NCI-H522 lung 78.5% | A549/ATCC NSCLC 45.3% | 786-0 renal 63.9%

COc1cc(/C=C\c2cc(/C=C\c3ccc(O)c(OC)c3)n(C(=O)CNc3ccc(Cl)cc3)n2)ccc1O
active: NCI-H460 lung 6.98% | NCI-H522 lung 2.11%
inactive: NCI-H23 lung 24% | NCI-H226 lung 51.2% | NCI-H322M lung 39.2% | HOP-62 NSCLC 23.3% | HOP-92 NSCLC 66.9% | A549/ATCC NSCLC 19.5% | 786-0 renal 15.7%

COC(=O)C1=C(C)NC(C)=C(C(=O)OCC(C)C)C1c1ccccc1[N+](=O)[O-] (centres undefined)
inactive: NCI-H23 lung 58.4% | NCI-H226 lung 93.1% | NCI-H322M lung 65.4% | HOP-62 NSCLC 79.1% | NCI-H460 lung 49.5% | HOP-92 NSCLC 47.3% | NCI-H522 lung 25.4% | A549/ATCC NSCLC 65.4% | 786-0 renal 59%

COc1ccc2cc(Cn3cc[n+](Cc4ccc5ccccc5c4)c3)ccc2c1
inactive: NCI-H23 lung 36% | NCI-H226 lung 49.2% | NCI-H322M lung 65.8% | HOP-62 NSCLC 49.8% | NCI-H460 lung 38.3% | A549/ATCC NSCLC 57.1% | 786-0 renal 51%
active: HOP-92 NSCLC -11.8% | NCI-H522 lung -13.6%

CCCCCCCCn1ccc2cc(NC(=O)Cn3cc(CN4CCOCC4)nn3)ccc21
inactive: NCI-H23 lung 106% | NCI-H226 lung 92.3% | NCI-H322M lung 96.8% | HOP-62 NSCLC 113% | NCI-H460 lung 101% | HOP-92 NSCLC 70.4% | NCI-H522 lung 90.4% | A549/ATCC NSCLC 98.3% | 786-0 renal 90.6%

Cc1[nH]c(C(=O)Nc2ccc(C(N)=O)cc2NC(C)C)c(Cl)c1Cl
inactive: NCI-H23 lung 85.8% | NCI-H226 lung 91.6% | NCI-H322M lung 98.7% | HOP-62 NSCLC 104% | NCI-H460 lung 93.1% | HOP-92 NSCLC 72.7% | NCI-H522 lung 79.3% | A549/ATCC NSCLC 85.5% | 786-0 renal 91.1%

CN1CCCc2cc(/C=C3/SC(=S)N(CCc4ccc(O)cc4)C3=O)ccc21
inactive: NCI-H23 lung 94.1% | NCI-H226 lung 88.5% | NCI-H322M lung 95.1% | HOP-62 NSCLC 101% | NCI-H460 lung 95.1% | HOP-92 NSCLC 48.3% | NCI-H522 lung 43.8% | A549/ATCC NSCLC 87.3% | 786-0 renal 87.6%

CCC/C(=N\NC(N)=O)C(OC)OC
inactive: NCI-H23 lung 99.9% | NCI-H226 lung 108% | NCI-H322M lung 109% | HOP-62 NSCLC 109% | NCI-H460 lung 109% | HOP-92 NSCLC 68.4% | NCI-H522 lung 79.9% | A549/ATCC NSCLC 93.6% | 786-0 renal 99.4%

COC(=O)C1=Nc2ccc(F)cc2/C1=C\c1sc(Nc2ccc(O)cc2)nc1O
inactive: NCI-H23 lung 73.4% | NCI-H226 lung 78.2% | NCI-H322M lung 96.7% | HOP-62 NSCLC 64.3% | NCI-H460 lung 102% | HOP-92 NSCLC 42.7% | NCI-H522 lung 47.4% | A549/ATCC NSCLC 99% | 786-0 renal 66.1%

C#CCn1cnc2c(Nc3cccc(NC(=O)CCl)c3)ncnc21
active: NCI-H522 lung -19.1%
inactive: NCI-H23 lung 38.1% | NCI-H226 lung 51.4% | NCI-H322M lung 81.1% | HOP-62 NSCLC 43.5% | NCI-H460 lung 21.8% | HOP-92 NSCLC 35.3% | A549/ATCC NSCLC 44.8% | 786-0 renal 49.2%
